Results published in the antibiotic and cytotoxicity screens of Wong et al. (2023).
In all, about 39,000 compounds went through this assay and about 3,300 (8.5%) were called active. Only a selection was taken, and actives are over-represented in it overall.

System: HepG2
Experiment: cytotoxicity call (relative viability < 0.9)
Conditions: 10 µM

| Compound | cytotoxicity call |
| --- | --- |
| Cc1cc(Nc2ncc(Cl)c(Nc3ccccc3S(=O)(=O)C(C)C)n2)c(OC(C)C)cc1C1CCNCC1 | active |
| COc1ccc(CN(C)C[C@H]2Oc3ccc(NC(=O)Nc4ccc(C(F)(F)F)cc4)cc3CC(=O)N([C@H](C)CO)C[C@H]2C)cc1 | active |
| CCCCc1oc2ccc(NS(C)(=O)=O)cc2c1C(=O)c1ccc(OCCCN(CCCC)CCCC)cc1 | active |
| COc1ccc(NC(=O)N(C)C[C@H]2Oc3ccc(NS(=O)(=O)c4cn(C)cn4)cc3CC(=O)N([C@@H](C)CO)C[C@H]2C)cc1 | inactive |
| C[Si](C)(C)O[Si](C)(C)O[Si](C)(C)C | inactive |
| C[C@@H]1CN([C@@H](C)CO)C(=O)c2cccc(NS(=O)(=O)c3ccc(F)cc3)c2O[C@@H]1CN(C)S(=O)(=O)c1cn(C)cn1 | inactive |
| Cc1ccc(S(=O)(=O)Nc2ccc3c(c2)C(=O)N([C@@H](C)CO)C[C@H](C)[C@@H](CN(C)C(=O)Nc2ccc4c(c2)OCO4)OCCCC[C@@H](C)O3)cc1 | inactive |
| COc1ccc(CN(C)C[C@@H]2Oc3c(NC(=O)CCCCCC(=O)Nc4ccccc4N)cccc3C(=O)N([C@H](C)CO)C[C@H]2C)cc1 | inactive |
| CC(C)CC#Cc1ccc2c(c1)O[C@@H](CN(C)C(=O)c1cccnc1)[C@@H](C)CN([C@H](C)CO)S2(=O)=O | inactive |
| COc1ccc([Si](C)(C)[C@@H]2[C@@H](CCO)O[C@]3(C(=O)N(Cc4ccccc4)c4ccc(N5CCCCC5=O)cc43)[C@H]2C)cc1 | inactive |
| C[C@@H]1CCCCO[C@H](CN(C)S(=O)(=O)c2ccccc2)[C@@H](C)CN([C@H](C)CO)C(=O)c2cc(NC(=O)Nc3ccccc3)ccc2O1 | inactive |
| CC(C)(C)c1ccc(CSCc2nc3ccccc3[nH]2)cc1 | active |
| C[C@H](CO)N1C[C@H](C)[C@@H](CN(C)C(=O)Nc2ccc3c(c2)OCO3)Oc2cc(C#Cc3ccncc3)ccc2S1(=O)=O | active |
| C[C@@H]1CN([C@@H](C)CO)C(=O)Cc2cc(NC(=O)Nc3cccc4ccccc34)ccc2O[C@H]1CN(C)Cc1ccccc1 | inactive |
| COc1ccc(S(=O)(=O)Nc2ccc3c(c2)C(=O)N([C@@H](C)CO)C[C@H](C)[C@H](CN(C)Cc2ccc(C(F)(F)F)cc2)OCCCC[C@H](C)O3)cc1 | active |
| COc1cccc(NC(=O)N(C)C[C@@H]2Oc3ncc(C#Cc4cccnc4)cc3C(=O)N([C@@H](C)CO)C[C@H]2C)c1 | inactive |
| C[C@H]1CN([C@@H](C)CO)C(=O)c2cc(NS(=O)(=O)c3cn(C)cn3)ccc2O[C@@H]1CN(C)Cc1ccccc1 | inactive |
| O=C(N/N=C/[C@H](O)[C@H](O)[C@@H](O)[C@@H](O)CO)c1ccccn1 | inactive |
| CONC(=O)Nc1ccc(-c2sc3c(c2CN(C)Cc2ccccc2)c(=O)n(-c2ccccc2)c(=O)n3Cc2c(F)cccc2F)cc1 | inactive |
| C[C@H](CO)N1C[C@H](C)[C@@H](CN(C)Cc2ccc(Cl)c(Cl)c2)Oc2ccc(NC(=O)Cc3ccccc3)cc2CC1=O | inactive |
| Cc1ccc(S(=O)(=O)Nc2cccc3c2O[C@@H](CN(C)S(=O)(=O)c2ccc(F)cc2)[C@H](C)CN([C@H](C)CO)C3=O)cc1 | inactive |
| COc1ccc(S(=O)(=O)Nc2ccc3c(c2)C(=O)N([C@@H](C)CO)C[C@@H](C)[C@@H](CN(C)S(=O)(=O)c2ccccc2)O3)cc1 | inactive |
| COc1ccc(NC(=O)Nc2cccc3c2O[C@H](CN(C)C(=O)Nc2ccc(C(F)(F)F)cc2)[C@@H](C)CN([C@@H](C)CO)C3=O)cc1 | inactive |
| C[C@H]1CCCCO[C@H](CN(C)Cc2ccccc2)[C@@H](C)CN([C@@H](C)CO)C(=O)c2cc(NS(=O)(=O)c3cccs3)ccc2O1 | inactive |

| Compound | cytotoxicity call |
| --- | --- |
| COc1ccc(NC(=O)Nc2ccc3c(c2)C(=O)N([C@H](C)CO)C[C@H](C)[C@H](CN(C)S(=O)(=O)c2ccc(OC)cc2)OCCCC[C@@H](C)O3)cc1 | inactive |
| C[C@H]1CN([C@@H](C)CO)C(=O)c2cc(-c3cncnc3)cnc2O[C@H]1CN(C)C(=O)CN1CCOCC1 | inactive |
| C[C@H]1CN([C@@H](C)CO)C(=O)c2cc(C#CC3(O)CCCC3)cnc2O[C@H]1CN(C)C(=O)Cc1ccccc1 | inactive |
| C[C@@H]1CCCCO[C@@H](CN(C)C(=O)NC2CCCCC2)[C@H](C)CN([C@H](C)CO)C(=O)c2cc(NC(=O)C3CCCCC3)ccc2O1 | inactive |
| C[C@@H]1CCCCO[C@H](CN(C)C(=O)C2CCCCC2)[C@H](C)CN([C@@H](C)CO)C(=O)c2cc(NS(=O)(=O)c3ccc(Cl)cc3)ccc2O1 | inactive |
| C[C@@H]1CCCCO[C@@H](CN(C)C(=O)Nc2ccc3c(c2)OCO3)[C@H](C)CN([C@H](C)CO)C(=O)c2cc(NC(=O)c3ccccc3)ccc2O1 | inactive |
| COc1ccc(CN(C)C[C@H]2OCCCC[C@@H](C)Oc3ccc(NS(=O)(=O)c4c(C)noc4C)cc3C(=O)N([C@H](C)CO)C[C@@H]2C)cc1 | inactive |
| C[C@@H]1CN([C@H](C)CO)C(=O)c2cc(NC(=O)Cc3ccccc3)ccc2O[C@@H](C)CCCCO[C@@H]1CN(C)Cc1ccc(Cl)c(Cl)c1 | inactive |
| Cc1noc(C)c1NC(=O)N(C)C[C@H]1Oc2ccc(NC(=O)Nc3ccc(C(F)(F)F)cc3)cc2CC(=O)N([C@H](C)CO)C[C@@H]1C | inactive |
| COc1ccc(S(=O)(=O)Nc2ccc3c(c2)CC(=O)N([C@@H](C)CO)C[C@H](C)[C@@H](CN(C)Cc2ccc(Cl)c(Cl)c2)O3)cc1 | inactive |
| O=C(C1=C[C@@H](c2ccc(Br)cc2)C[C@@H](OCc2ccc(CO)cc2)O1)N1CCN(Cc2ccccc2)CC1 | inactive |
| C[C@@H]1CN([C@@H](C)CO)S(=O)(=O)c2ccc(-c3cncnc3)cc2O[C@H]1CN(C)C(=O)NC1CCCC1 | inactive |
| COc1ccc(S(=O)(=O)Nc2cccc3c2O[C@H](CN(C)C(=O)Nc2cccc4ccccc24)[C@@H](C)CN([C@@H](C)CO)C3=O)cc1 | inactive |
| O=C(C[C@@H]1CC[C@@H]2[C@H](COC[C@H](O)CN2C(=O)Nc2ccc(Cl)c(Cl)c2)O1)NCc1ccc(Cl)c(Cl)c1 | inactive |
| O=C(C[C@@H]1C=C[C@@H](NC(=O)c2ccncc2)[C@@H](CO)O1)NCc1ccncn1 | inactive |
| C[C@@H]1CN([C@@H](C)CO)C(=O)c2cc(NC(=O)CCC(F)(F)F)ccc2O[C@@H](C)CCCCO[C@H]1CN(C)Cc1ccc(C(=O)O)cc1 | inactive |
| Oc1ccc(F)c2ccccc12 | inactive |
| Cc1noc(C)c1NC(=O)N(C)C[C@@H]1Oc2ccc(NC(=O)Cn3cnnn3)cc2C(=O)N([C@@H](C)CO)C[C@H]1C | inactive |
| C[C@H]1CN([C@@H](C)CO)C(=O)c2cccc(NC(=O)C3CCOCC3)c2O[C@@H]1CN(C)S(=O)(=O)c1ccc(F)cc1 | inactive |
| COc1ccc(NC(=O)N(C)C[C@@H]2OCCCC[C@@H](C)Oc3ccc(NC(=O)Nc4ccc(F)cc4)cc3C(=O)N([C@H](C)CO)C[C@H]2C)cc1 | inactive |
| Nc1ccn([C@@H]2O[C@H](CO)[C@@H](O)C2(F)F)c(=O)n1 | inactive |
| C[C@H]1CN([C@@H](C)CO)C(=O)Cc2cc(NC(=O)Nc3cccc4ccccc34)ccc2O[C@H]1CN(C)S(=O)(=O)c1ccc(Cl)cc1 | active |
| Cc1noc(C)c1NC(=O)Nc1ccc2c(c1)C(=O)N([C@H](C)CO)C[C@@H](C)[C@H](CN(C)Cc1ccc(Oc3ccccc3)cc1)O2 | inactive |
| OCc1ncc[nH]1 | inactive |

| Compound | cytotoxicity call |
| --- | --- |
| C[C@@H]1CN([C@H](C)CO)C(=O)c2cc(NS(=O)(=O)c3ccc(Cl)cc3)ccc2O[C@@H](C)CCCCO[C@H]1CN(C)C(=O)Nc1ccccc1 | inactive |
| O=C1OC2(c3ccc(O)cc3Oc3cc(O)ccc32)c2ccccc21 | inactive |
| COC(=O)[C@@H](N)c1cccc(OC)c1 | inactive |
| Cc1cc(CN)cc(C)c1NC(=O)c1ccc(-c2cc(Cl)ccc2Cl)o1 | active |
| COCC(=O)N1C[C@H](C)[C@H](OC)CN(C)C(=O)c2cc(NC(=O)c3ccc(OC)cc3)ccc2OC[C@@H]1C | inactive |
| C[C@@H]1CN([C@@H](C)CO)C(=O)c2cc(C#CC3CC3)cnc2O[C@@H]1CN(C)S(=O)(=O)c1cccc(F)c1 | inactive |
| C[C@@H]1CCCCO[C@@H](CN(C)Cc2ccc3c(c2)OCO3)[C@@H](C)CN([C@@H](C)CO)C(=O)c2cc(NC(=O)Nc3ccccc3)ccc2O1 | active |
| C[C@@H]1CN([C@H](C)CO)C(=O)c2cc(NS(=O)(=O)c3ccc(Cl)cc3)ccc2O[C@@H](C)CCCCO[C@@H]1CN(C)C(=O)Cc1ccccc1 | active |
| Cc1ccc(S(=O)(=O)Nc2ccc3c(c2)C(=O)N([C@H](C)CO)C[C@H](C)[C@@H](CN(C)CC2CCCCC2)OCCCC[C@@H](C)O3)cc1 | inactive |
| C[C@H](CO)N1C[C@H](C)[C@H](CN(C)C(=O)Nc2ccc(F)cc2)Oc2c(NC(=O)Nc3cccc4ccccc34)cccc2C1=O | active |
| C[C@@H]1CN([C@H](C)CO)C(=O)c2cc(NC(=O)Nc3ccc(C(F)(F)F)cc3)ccc2O[C@H]1CN(C)Cc1ccncc1 | inactive |
| CC(C)CC#Cc1ccc2c(c1)O[C@H](CN(C)Cc1cncnc1)[C@@H](C)CN([C@@H](C)CO)S2(=O)=O | inactive |
| C[C@@H]1CN([C@@H](C)CO)C(=O)c2cc(-c3ccc(C(=O)N(C)C)cc3)cnc2O[C@@H]1CN(C)C(=O)CN(C)C | inactive |
| COc1ccc(CN(C)C[C@@H]2OCCCC[C@H](C)Oc3ccc(NC(=O)NC4CCCCC4)cc3C(=O)N([C@@H](C)CO)C[C@@H]2C)cc1 | active |
| C[C@@H]1CN([C@@H](C)CO)C(=O)c2cc(-c3cccnc3)cnc2O[C@@H]1CN(C)Cc1ccc(Oc2ccccc2)cc1 | inactive |
| CN1CC(=O)NC1=O | inactive |
| COc1ccc(CNC(=O)C[C@@H]2CC[C@H]3[C@@H](COC[C@H](O)CN3S(=O)(=O)c3ccc(OC)cc3)O2)cc1 | inactive |
| C[C@H](CO)N1C[C@H](C)[C@H](CN(C)S(=O)(=O)c2ccc(F)cc2)Oc2ccc(NC(=O)c3ccncc3)cc2CC1=O | inactive |
| COc1ccc(S(=O)(=O)N(C)C[C@@H]2Oc3c(NC(=O)Nc4cccc5ccccc45)cccc3C(=O)N([C@@H](C)CO)C[C@H]2C)cc1F | inactive |
| CC(O)C(=O)O.CCOc1ccc2nc3cc(N)ccc3c(N)c2c1 | active |
| C[C@H]1CCCCO[C@H](CN(C)S(=O)(=O)c2ccccc2)[C@@H](C)CN([C@@H](C)CO)C(=O)c2cc(NC(=O)Nc3ccc(C(F)(F)F)cc3)ccc2O1 | active |
| C[C@@H]1CN([C@H](C)CO)S(=O)(=O)c2ccc(C#Cc3ccncc3)cc2O[C@H]1CN(C)C(=O)c1ccncc1 | active |
